CHX counter – Cycloheximide Counterscreen for Small Molecule Inhibitors of Shiga Toxin. cell reporter, cycloheximide protein synthesis inhibition counterscreen. max response, %. 300,000 tested, 12% active; in the data active = max response mostly above about 13%, no sharp cut-off; inactive = mostly below about 14%; note: read at 38.3 µM for the half of the compounds with a filed dose; 0% is about no effect
Pf growth 48h – Primary qHTS for delayed death inhibitors of the malarial parasite plastid, 48 hour incubation; 310,000 tested, 5.9% active; AID 504832, 2011; P. falciparum luciferase growth in erythrocytes, 48 h; Potency, µM (top dose mostly 28.7 µM), without a hit: top-dose activity change, negative = inhibition, most hits filed as inhibitors; note: potency is the fitted concentration of half-maximal effect; % is set by controls: 0 for no effect and ±100 for the full control effect
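Erythrocytes infected with P. falciparum carrying an integrated firefly luciferase reporter (2% hematocrit, 0.1% parasitemia final) were exposed to compounds in RPMI 1640 with 0.5% Albumax at 37 C, 5% CO2. Growth inhibition was scored as reduced luminescence.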
LASV entry inh – qHTS for Inhibitors of binding or entry into cells for Lassa Virus; 300,000 tested, 1.2% active; Lassa virus pseudotype entry inhibition, cell reporter; Potency, µM (highest dose often 37.9 µM), inactives show at the top dose activity change, negative = inhibition, hits mostly inhibitors; calls by dose curve; tested in HEK293 cells; note: potency is the fitted concentration of half-maximal effect; % is set by controls: 0 for no effect and ±100 for the full control effect; nearly all actives have a fitted effect of over 50% in size
Pf growth 96h – Primary qHTS for delayed death inhibitors of the malarial parasite plastid, 96 hour incubation. P. falciparum luciferase reporter growth, 96 h. Potency, µM (titrated, usually from 28.7 µM), for inactives: top-dose activity change, negative = inhibition, most hits filed as inhibitors. 320,000 tested, 6.9% active; note: potency is the fitted concentration of half-maximal effect; % is set by controls: 0 for no effect and ±100 for the full control effect
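Readout is luminescence from an integrated firefly luciferase in P. falciparum. Red cells, 2% hematocrit and 0.05% parasitemia final, were cultured with compound through two parasite generations (96 hours) at 37 C, 5% CO2.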
Shiga inhibitor – A qHTS for Small Molecule Inhibitors of Shiga Toxin; inhibition, % at 38.7 µM; AID 2315, 2010; Vero cells, Shiga toxin protein synthesis inhibition reporter; 290,000 tested, 9.2% active; in the data active = inhibition mostly above about 28%, no sharp cut-off; inactive = mostly below about 43%; note: 0% is about no effect
MARV entry inh – qHTS for inhibitors of binding or entry into cells for Marburg Virus; Marburg virus pseudotyped entry inhibition, cell reporter; Potency, µM (titrated, usually from 37.8 µM), inactives show top-dose activity change, negative = inhibition, usual class: inhibitors; 300,000 tested, 1.8% active; calls by dose curve; tested in HEK293 cells; note: potency is the fitted concentration of half-maximal effect; % is set by controls: 0 for no effect and ±100 for the full control effect
The depositor's hits bear a star; i = inactive; ? = inconclusive; . = not tested or not shown; [ ] = remark or other dose. Compounds with a hit are over-represented: about 19% of the library has one in this group of screens. Unless noted, calls come from the whole dose curve; as a rule, active = well fitted inhibition curve with a large enough effect; inconclusive = small, poorly fitted or top-dose-only effect, or another doubt; inactive = no such curve, though single readings can be large or run the other way.

SMILES | CHX counter | Pf growth 48h | LASV entry inh | Pf growth 96h | Shiga inhibitor | MARV entry inh
O=C(CCc1ccc(Oc2cc([N+](=O)[O-])cc([N+](=O)[O-])c2)cc1)N1CCCCCC1 | 4.6 | 7.38µM* | -24.2% | ? | 22.5 | ?
Cc1cc2c(N=O)c(NO)ccc2[nH]1 | 10.5 | 3.7µM* | ? | 41.5% | 50.1 | 1.41µM*
Cc1ccc(NC(=O)COc2ccc(C(=O)NCCc3ccccc3)cc2)cc1 | . | . | -22.5%[14.3 µM] | . | . | -22.8%
COc1cccc(-n2c(=O)c3c(C)c(C)sc3n(CC(=O)NCc3ccc(C)cc3)c2=O)c1 | . | . | 2.6%[46.1 µM] | . | . | -10.3%[46.1 µM]
COc1ccc(-n2nc(C(=O)Nc3ccc4c(c3)OCO4)c3ccccc3c2=O)cc1 | 10.1 | 10.4µM* | ? | 2.8% | -25.6 | -10.2%
Cc1cc(NC(=O)COC(=O)c2ccc(NS(=O)(=O)c3ccc(C)c(C)c3)cc2)no1 | -2.9 | -24.6% | -18.6% | ? | -5.8 | ?
CCCC(=O)NCC(c1cccs1)S(=O)(=O)c1ccc(Cl)cc1 (stereo unspecified) | 5.9 | -21.4% | ? | 2.62µM* | 6.8 | 6.8%[46.1 µM]
Cc1ccc(-c2nn(-c3ccccc3)cc2C(N)=O)o1 | 12.5 | -0.2% | 0.0% | 18.7% | -4.4 | 0.4%[46.1 µM]
O=C(NCCc1ccccc1)c1coc(=O)c(Br)c1 | 13.8* | -20.2% | -20.8%[46.1 µM] | 17.1% | 26.3 | ?
Cc1ccc(NCc2nnc(SCC(N)=O)n2CC2CCCO2)c(C)c1 (stereo unspecified) | 0.6 | -8.9% | 1.3% | 13.1µM* | 11.9 | -0.5%
Clc1ccc(CNc2ncccn2)cc1 | 26.5* | 14.6%[0.00184 µM] | -8.1% | 67.9% | 43.3* | -8.2%
COc1ccc(-c2oc(=O)c3cc(OC)c(OC)cc3c2-c2cc(F)cc(OC)c2)cc1 | . | ? | . | 2.94µM* | . | -3.1%
Cc1ccc(NC(=O)NCCN2CCCCC2)cc1 | 8.8* | 3.8% | 21.1%[46.1 µM] | -25.2% | -1.9 | 6.5%[46.1 µM]
Cc1nn(C)c(C)c1S(=O)(=O)N1CCCC(C(=O)NC2CCCCCC2)C1 (stereo unspecified) | -6.1 | -4.9% | 6.5% | -2.4% | -12.4 | 7.2%
O=C(C1CCCN(S(=O)(=O)c2ccccc2[N+](=O)[O-])C1)N1CCCC1 (stereo unspecified) | -3.6 | 10.1% | -6.0% | -27.9% | -9.6 | -8.9%
COc1ccc(NC(=O)C2CCN(S(=O)(=O)c3c(C)noc3/C=C/N(C)C)CC2)cc1 | -2.3 | ? | . | -26.5% | 17.0 | .
COc1ccc(-c2nc3c(c(SCc4ccc(Br)cc4)n2)Cc2c(CO)cnc(C)c2O3)cc1 | . | . | 2.3%[46.1 µM] | . | . | .
CCOc1ccc(NC(=O)CSc2nnc(Cn3cnc4ccccc43)n2C)cc1 | 1.0 | -21.0% | -0.7% | 2.33µM* | 9.7 | 9.0%
COc1ccc(/C=N/NC(=O)CSCC(=O)Nc2ccccc2)cc1 | 10.8 | 49.8% | . | 28.6% | 29.7 | .
CN(c1ccc(C(=O)NCc2cccnc2)cc1)S(=O)(=O)c1ccc(Cl)cc1 | -1.8 | -5.7% | ? | 3.1% | -31.7 | -12.5%
Cc1ccc(C(=O)Nc2cccc3ccccc23)o1 | . | . | 2.4% | . | . | 4.8%[46.1 µM]
C=CCNC(NC(=O)c1ccccc1)(C(=O)OCC)C(F)(F)F (stereo unspecified) | -6.6 | 23.9% | 20.1% | 22.5% | -9.5 | 14.0%
COc1cccc(CNC(=O)Cn2ccc3cc(S(=O)(=O)N4CCCCCC4)ccc32)c1 | -2.0 | -29.6% | . | -22.2% | -3.6 | .
O=C(O)C1CCC(=O)N1Cc1ccccc1Cl (stereo unspecified) | -3.1 | 1.5% | -1.8% | 10.4µM* | -4.0 | -0.8%
CCOC(=O)c1c(C)[nH]c(C(=O)N/N=C/c2cc([N+](=O)[O-])ccc2O)c1C | 12.0 | ? | 6.51µM* | ? | 15.4 | ?
SMILES | CHX counter | Pf growth 48h | LASV entry inh | Pf growth 96h | Shiga inhibitor | MARV entry inh
COc1ccc(-c2ccc(CCC(=O)O)o2)cc1 | 25.5* | 26.8% | 11.7% | ? | 41.0* | ?
COc1cccc(-c2nn3c(-c4ccccn4)nnc3s2)c1 | 15.2* | . | 21.7% | 59.5% | 42.1 | 4.2%
Cc1cc2nc3c(c(C(F)(F)F)n2n1)CCCC3 | 4.8 | 27.1% | ? | 1.7% | 49.7 | 13.8%[46.1 µM]
Cc1nn(C)c(C)c1NC(=O)CC12CC3CC(CC(C3)C1)C2 | -5.4 | 36.5% | . | 32.7% | -2.8 | .
CCC(C)NC(=O)CSc1nnc(-c2cc(-c3ccc(C)cc3)nc3ccccc23)n1N (stereo unspecified) | 0.8 | . | -0.2% | 11.7µM* | -1.6 | 0.0%[46.1 µM]
Cc1cc(=O)oc2cc(Nc3ccccc3)ccc12 | 59.9* | 112.8% | 18.4% | 18.3% | 54.8* | 16.5%
Cc1cc(C(=O)Nc2nnc(C(F)(F)F)s2)no1 | 10.6 | -11.2% | -0.5% | -18.9% | 20.7 | 13.7%
Cc1ccc(NC(=O)CSc2cc(=O)n(C)c3ccc(Cl)cc23)c(Br)c1 | . | . | 21.2%[46.1 µM] | . | . | -5.8%[46.1 µM]
COc1cccc(CC(=O)OCC(=O)Nc2c(C)nn(-c3ccccc3)c2C)c1 | . | ? | 6.5% | 1.7% | . | -9.6%[46.1 µM]
CCc1ccc(N2C(=O)CC(c3ccc(F)cc3)C3=C2COC3=O)cc1 (stereo unspecified) | -1.0 | -25.7% | . | ? | -7.3 | .
CC1CCCC(NC(=O)CNC(=O)c2cccs2)C1C (stereo unspecified) | . | 13.7% | 13.6% | 25.7% | . | 1.8%[46.1 µM]
O=C(Nc1cccnc1)c1ccc(NS(=O)(=O)c2cccc([N+](=O)[O-])c2)cc1 | 1.6 | 9.0% | 5.8%[46.1 µM] | 29.7% | 18.2 | -11.4%[46.1 µM]
Cc1cc(SCC(=O)OCC(=O)N(C)C2CCS(=O)(=O)C2)c(C)cc1Br (stereo unspecified) | . | -8.5% | -9.3% | -0.1% | . | -2.7%
CCOC(=O)/C=C/C(=O)OCc1csc(CC(=O)Nc2ccccc2C)n1 | -1.9 | -0.1% | . | ? | -19.0 | .
O=C(COc1ccc(F)cc1Cl)Nc1nc(-c2ccccn2)cs1 | . | ? | . | 13.1µM* | . | .
COc1ccc(CNC(=O)C2CCN(S(=O)(=O)c3ccc4c(c3)CC(C)N4C(=O)C3CC3)CC2)cc1 (stereo unspecified) | -1.7 | ? | ? | 14.7µM* | 2.7 | 2.2%[46.1 µM]
COc1cccc(C2CC(c3ccc(NS(C)(=O)=O)cc3)=NN2C(=O)c2ccccc2)c1OC (stereo unspecified) | 51.2* | ? | ? | -75.6% | 133.6* | ?
COC(=O)c1cc(OC)c(OC)cc1NC(=O)c1cc(C(C)(C)C)oc1C | 1.2 | 2.94µM* | -3.2%[46.1 µM] | ? | -0.3 | 5.3%[46.1 µM]
O=C(N/C(=C/c1cn(-c2ccccc2)nc1-c1ccccc1)C(=O)N1CCOCC1)c1ccc(Cl)cc1Cl | -0.8 | 6.57µM* | 11.3% | ? | -1.7 | -0.8%
O/N=C/c1ccc(OCc2ccccc2)c(Br)c1 | 39.8* | 358.6% | ? | 20.8% | 65.9* | -3.0%
CCOc1ccc(CCNC(=O)c2cc3sccc3n2CC)cc1OCC | 7.8 | ? | 14.6µM* | 0.0% | 14.6 | ?
O=C(O)CCCn1nc(C(F)(F)F)c2c1CCCCC2 | -1.1 | -6.3% | 20.1% | . | 14.8 | -15.0%
COc1cccc2sc(Nc3nc(-c4ccncc4)cs3)nc12 | 11.1 | ? | -18.5% | -28.6% | 25.5 | ?

Source: PubChem (National Center for Advancing Translational Sciences (NCATS))
